Test results reported in PubChem BioAssay (NCATS).
Results filed as inconclusive are left out. The source made the active and inactive calls. The call rests on the fitted dose curve; in most records, active means well fitted cell-killing curve with a large enough effect; inconclusive means small, poorly fitted or top-dose-only effect, or effect the other way; inactive means flat fitted curve, though single readings scatter.

How the values were obtained:
Assay in all cases: Primary qHTS to identify gynecologic anti-cancer compounds using libraries of approved drugs and bioactive compounds (AID 1345084); further: nearly all actives have a fitted effect of over 55% in size
[1] = system: CAOV3; conditions: Gynecologic cancer cell panel viability, ATPlite luminescence, 48 h; series mostly up to 57.5 µM
Procedure, shortened: (§1)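 Luminescence from the ATPlite ATP-monitoring reagent indicates viable cell number; lower signal means cytotoxicity. Cells received compound 16 h after seeding and were exposed for 48 h across five concentrations.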

[2] = system: CASKI; conditions: Gynecologic cancer cell panel viability, ATPlite luminescence, 48 h; series mostly up to 57.5 µM
Procedure, shortened: as §1

[3] = system: Es-2; conditions: Gynecologic cancer cell panel viability, ATPlite luminescence, 48 h; series mostly up to 57.5 µM
Procedure, shortened: as §1

[4] = system: HeLa; conditions: Gynecologic cancer cell panel viability, ATPlite luminescence, 48 h; series mostly up to 57.5 µM
Procedure, shortened: as §1

[5] = system: Hek293T; conditions: Gynecologic cancer cell panel viability, ATPlite luminescence, 48 h, control line for the selectivity index; series mostly up to 57.5 µM
Procedure, shortened: as §1

[6] = system: JEG-3; conditions: Gynecologic cancer cell panel viability, ATPlite luminescence, 48 h; series mostly up to 57.5 µM
Procedure, shortened: as §1

[7] = system: OV90; conditions: Gynecologic cancer cell panel viability, ATPlite luminescence, 48 h; series mostly up to 57.5 µM
Procedure, shortened: as §1

[8] = system: PA-1; conditions: Gynecologic cancer cell panel viability, ATPlite luminescence, 48 h; series mostly up to 57.5 µM
Procedure, shortened: as §1

[9] = system: SKOV3; conditions: Gynecologic cancer cell panel viability, ATPlite luminescence, 48 h; series mostly up to 57.5 µM
Procedure, shortened: as §1

[10] = system: Tov-21-G; conditions: Gynecologic cancer cell panel viability, ATPlite luminescence, 48 h; series mostly up to 57.5 µM
Procedure, shortened: as §1

[11] = system: Tov112D; conditions: Gynecologic cancer cell panel viability, ATPlite luminescence, 48 h; series mostly up to 57.5 µM
Procedure, shortened: as §1
On the % scale 0 is the no-effect control and ±100 the full control effect.

C[C@@]12C[C@]3(O)O[C@H](O1)[C@]1(COC(=O)c4ccccc4)[C@H]3C[C@@]12O[C@@H]1O[C@H](COC(=O)c2ccccc2)[C@@H](O)[C@H](O)[C@H]1O
inactive: Potency [1] | Potency [2] | Potency [3] | Potency [4] | Potency [5] | Potency [6] | Potency [7] | Potency [8] | Potency [9] | Potency [10] | Potency [11]

N[C@H]1C[C@H]1c1ccc(-c2cccc(O)c2)cc1
inactive: Potency [1] | Potency [2] | Potency [3] | Potency [4] | Potency [5] | Potency [6] | Potency [7] | Potency [8] | Potency [9] | Potency [10] | Potency [11]

COc1cc(CCc2ccccc2)c(C(=O)O)c2c1CC(C(C)(C)O)O2 (stereo not drawn)
inactive: Potency [1] | Potency [2] | Potency [3] | Potency [4] | Potency [5] | Potency [6] | Potency [7] | Potency [8] | Potency [9] | Potency [10] | Potency [11]

C=C1C(=O)OC2CC(C)=C(C(C)CCCO[C@@H]3O[C@H](CO)[C@@H](O)[C@H](O)[C@H]3O)C(O)C12 (stereo partly drawn)
inactive: Potency [1] | Potency [2] | Potency [3] | Potency [4] | Potency [5] | Potency [6] | Potency [7] | Potency [8] | Potency [9] | Potency [10] | Potency [11]

COC(=O)c1cc(CN2CCN(C(=N)N)CC2)cc(C(=O)N2CCN(C(=O)c3ccc(C(=N)N)cc3)CC2)c1
inactive: Potency [1] | Potency [2] | Potency [3] | Potency [4] | Potency [5] | Potency [6] | Potency [7] | Potency [8] | Potency [9] | Potency [10] | Potency [11]

C[C@@H]1O[C@@H](O[C@@H]2[C@@H](O)[C@H](O[C@@H]3[C@@H](O)[C@@H](O)[C@H](O[C@H]4[C@H](OC(=O)[C@]56CCC(C)(C)C[C@H]5C5=CCC7[C@@]8(C)C[C@H](O)[C@H](O[C@@H]9O[C@H](C(=O)O)[C@@H](O)[C@H](O)[C@H]9O)[C@@](C)(CO)C8[C@H](O)C[C@@]7(C)[C@]5(C)CC6)OC[C@H](O)[C@@H]4O)O[C@H]3C)OC[C@H]2O)[C@H](O)[C@H](O)[C@H]1O (stereo partly drawn)
inactive: activity change, negative = cytotoxicity [1] 1.69% [at 6.55 µM] | activity change, negative = cytotoxicity [2] -21.9% [at 6.55 µM] | activity change, negative = cytotoxicity [3] 7.07% [at 6.55 µM] | activity change, negative = cytotoxicity [4] 9.33% [at 6.55 µM] | activity change, negative = cytotoxicity [5] -1.15% [at 6.55 µM] | activity change, negative = cytotoxicity [6] -4.08% [at 6.55 µM] | activity change, negative = cytotoxicity [7] -1.61% [at 6.55 µM] | activity change, negative = cytotoxicity [8] 3.21% [at 6.55 µM] | activity change, negative = cytotoxicity [9] -6.44% [at 6.55 µM] | activity change, negative = cytotoxicity [10] -4.43% [at 6.55 µM] | activity change, negative = cytotoxicity [11] 4.06% [at 6.55 µM]

CC1=C(CC(=O)O)c2cc(F)ccc2C1=Cc1ccc(S(C)(=O)=O)cc1
inactive: Potency [1] | Potency [2] | Potency [3] | Potency [4] | Potency [5] | Potency [6] | Potency [7] | Potency [8] | Potency [9] | Potency [10] | Potency [11]

CC1(C)C(O)CCC2(C)C1C(O)C=C1COC(=O)C12O (stereo not drawn)
inactive: Potency [1] | Potency [2] | Potency [3] | Potency [4] | Potency [5] | Potency [6] | Potency [7] | Potency [8] | Potency [9] | Potency [10] | Potency [11]

CCOC(=O)c1c(C)nn(-c2cccc([N+](=O)[O-])c2)c1C
inactive: Potency [1] | Potency [2] | Potency [3] | Potency [4] | Potency [5] | Potency [6] | Potency [7] | Potency [8] | Potency [9] | Potency [10] | Potency [11]

CNC(=O)[C@H]1O[C@@H](n2cnc3c(NCc4ccc(N)c(I)c4)ncnc32)[C@H](O)[C@@H]1O
inactive: activity change, negative = cytotoxicity [1] -1.57% [at 11.6 µM] | activity change, negative = cytotoxicity [2] 16.3% [at 11.6 µM] | activity change, negative = cytotoxicity [3] 0.484% [at 11.6 µM] | activity change, negative = cytotoxicity [4] 5.87% [at 11.6 µM] | activity change, negative = cytotoxicity [5] 0.59% [at 11.6 µM] | activity change, negative = cytotoxicity [6] 20.5% [at 11.6 µM] | activity change, negative = cytotoxicity [7] -0.89% [at 11.6 µM] | activity change, negative = cytotoxicity [8] 0.696% [at 11.6 µM] | activity change, negative = cytotoxicity [9] -8.5% [at 11.6 µM] | activity change, negative = cytotoxicity [10] 15.7% [at 11.6 µM] | activity change, negative = cytotoxicity [11] 25.2% [at 11.6 µM]

C/C=C1/[C@H](O[C@@H]2O[C@H](CO)[C@@H](O)[C@H](O)[C@H]2O)OC=C(C(=O)OC)[C@H]1CC(=O)O[C@@H]1O[C@H](CO)[C@@H](O)[C@H](O)[C@H]1O
inactive: Potency [1] | Potency [2] | Potency [3] | Potency [4] | Potency [5] | Potency [6] | Potency [7] | Potency [8] | Potency [9] | Potency [10] | Potency [11]

C=C1CCC2C(C)(CO[C@@H]3O[C@H](CO)[C@@H](O)[C@H](O)[C@H]3O)C(O)CCC2(C)C1C(=O)CC1=CCOC1=O (stereo partly drawn)
inactive: Potency [1] | Potency [2] | Potency [3] | Potency [4] | Potency [5] | Potency [6] | Potency [7] | Potency [8] | Potency [9] | Potency [10] | Potency [11]

COc1ccc(C(O[C@@H]2O[C@H](CO)[C@@H](O)[C@H](O)[C@H]2O)C(CO)Oc2ccc(/C=C/CO)cc2OC)cc1O (stereo partly drawn)
inactive: Potency [1] | Potency [2] | Potency [3] | Potency [4] | Potency [5] | Potency [6] | Potency [7] | Potency [8] | Potency [9] | Potency [10] | Potency [11]
